# Assay results from paper PMC7862700, “An all-to-all approach to the identification of sequence-specific readers for epigenetic DNA modifications on cytosine”.
# What was measured:
# Test in all cases: DAPPL (digital affinity profiling via proximity ligation, sequencing); 10 mM Tris-HCl pH 7.5, 50 mM NaCl, 1 mM DTT, 4% glycerol, room temperature, 30 min; GST-TFs on glutathione beads, 16-mer random dsDNA library, 0.1% formaldehyde crosslink after washing; high values mean tight binding
# Details in all cases: protein: recombinant; tags: N-terminal GST; dsDNA, one strand shown
# FLI1 = target: T1, FLI1 (Homo sapiens, UniProt Q01543 1-452)
# T1 sequence: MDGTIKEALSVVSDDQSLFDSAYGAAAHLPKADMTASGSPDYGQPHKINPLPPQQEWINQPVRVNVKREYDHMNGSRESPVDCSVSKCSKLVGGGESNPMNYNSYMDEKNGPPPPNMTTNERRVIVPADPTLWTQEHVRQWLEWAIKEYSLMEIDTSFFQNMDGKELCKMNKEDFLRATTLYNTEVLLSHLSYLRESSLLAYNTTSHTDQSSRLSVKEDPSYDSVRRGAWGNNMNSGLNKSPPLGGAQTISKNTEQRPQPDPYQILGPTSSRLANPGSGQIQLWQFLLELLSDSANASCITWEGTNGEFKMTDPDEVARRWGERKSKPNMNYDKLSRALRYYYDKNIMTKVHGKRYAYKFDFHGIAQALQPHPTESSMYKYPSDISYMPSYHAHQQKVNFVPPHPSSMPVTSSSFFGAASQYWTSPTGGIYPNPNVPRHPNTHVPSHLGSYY
# Procedure, shortened: (§1)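 Human transcription factors carrying a GST fusion were produced in yeast, bound to glutathione beads, tagged with DNA barcodes and pooled together with a tag-only sample. Each pool was held with 200 nmole of a random double-stranded 16-mer DNA library in Tris/NaCl/DTT/glycerol buffer for 30 min at room temperature, then washed, crosslinked in 0.1% formaldehyde, proximity-ligated with BsaI/T4 ligase (1 h, 37 °C), PCR-amplified and sequenced on an Illumina NextSeq500. Binding signal is the read frequency of each hexamer for a given factor divided by its frequency in the tag-only sample.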
# ELK1 = target: T2, ELK1 (Homo sapiens, UniProt P19419 1-428)
# T2 sequence: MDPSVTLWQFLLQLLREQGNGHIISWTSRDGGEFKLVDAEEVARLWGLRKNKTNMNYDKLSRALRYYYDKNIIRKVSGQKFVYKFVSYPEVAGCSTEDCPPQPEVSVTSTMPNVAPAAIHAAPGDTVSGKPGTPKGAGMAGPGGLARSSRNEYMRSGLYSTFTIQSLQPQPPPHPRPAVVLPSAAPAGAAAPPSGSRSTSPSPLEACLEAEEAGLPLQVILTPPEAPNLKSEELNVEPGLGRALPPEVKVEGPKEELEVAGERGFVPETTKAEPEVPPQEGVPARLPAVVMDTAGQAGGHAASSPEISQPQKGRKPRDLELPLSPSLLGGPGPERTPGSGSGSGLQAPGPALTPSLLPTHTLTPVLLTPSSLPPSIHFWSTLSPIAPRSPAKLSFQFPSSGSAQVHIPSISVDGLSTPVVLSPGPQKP
# Procedure, shortened: as §1
# GABPA = target: T3, GABPA (Homo sapiens, UniProt Q06546 1-454)
# T3 sequence: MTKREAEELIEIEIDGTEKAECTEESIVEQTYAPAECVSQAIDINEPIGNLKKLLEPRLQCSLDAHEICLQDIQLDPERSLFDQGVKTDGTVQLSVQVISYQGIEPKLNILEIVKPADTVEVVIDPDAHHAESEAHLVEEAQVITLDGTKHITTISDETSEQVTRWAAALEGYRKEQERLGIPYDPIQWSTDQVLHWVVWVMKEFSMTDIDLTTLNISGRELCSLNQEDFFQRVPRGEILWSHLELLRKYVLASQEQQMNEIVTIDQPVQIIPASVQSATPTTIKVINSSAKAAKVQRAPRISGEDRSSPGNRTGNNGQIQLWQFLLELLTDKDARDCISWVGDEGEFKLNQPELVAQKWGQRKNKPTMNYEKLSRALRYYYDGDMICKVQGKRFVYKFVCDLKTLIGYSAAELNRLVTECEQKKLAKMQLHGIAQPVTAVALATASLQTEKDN
# Procedure, shortened: as §1
# ERG = target: T4, ERG (Homo sapiens, UniProt P11308 1-479)
# T4 sequence: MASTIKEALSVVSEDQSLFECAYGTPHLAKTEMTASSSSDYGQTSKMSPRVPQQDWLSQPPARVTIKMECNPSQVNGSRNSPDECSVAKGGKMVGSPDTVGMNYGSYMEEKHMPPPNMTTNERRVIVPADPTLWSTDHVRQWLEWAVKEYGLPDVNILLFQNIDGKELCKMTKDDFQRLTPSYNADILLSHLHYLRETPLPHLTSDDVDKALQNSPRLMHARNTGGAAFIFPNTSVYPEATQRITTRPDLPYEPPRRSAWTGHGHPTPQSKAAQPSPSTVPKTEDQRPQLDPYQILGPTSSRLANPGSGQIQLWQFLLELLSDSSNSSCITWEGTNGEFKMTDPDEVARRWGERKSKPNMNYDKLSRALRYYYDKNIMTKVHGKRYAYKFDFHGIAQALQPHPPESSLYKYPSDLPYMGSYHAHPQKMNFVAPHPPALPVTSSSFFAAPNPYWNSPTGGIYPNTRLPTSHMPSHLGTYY
# Procedure, shortened: as §1
# ELF1 = ELF1 (Homo sapiens, UniProt P32519 1-619)
# Sequence of ELF1 (P32519 whole entry): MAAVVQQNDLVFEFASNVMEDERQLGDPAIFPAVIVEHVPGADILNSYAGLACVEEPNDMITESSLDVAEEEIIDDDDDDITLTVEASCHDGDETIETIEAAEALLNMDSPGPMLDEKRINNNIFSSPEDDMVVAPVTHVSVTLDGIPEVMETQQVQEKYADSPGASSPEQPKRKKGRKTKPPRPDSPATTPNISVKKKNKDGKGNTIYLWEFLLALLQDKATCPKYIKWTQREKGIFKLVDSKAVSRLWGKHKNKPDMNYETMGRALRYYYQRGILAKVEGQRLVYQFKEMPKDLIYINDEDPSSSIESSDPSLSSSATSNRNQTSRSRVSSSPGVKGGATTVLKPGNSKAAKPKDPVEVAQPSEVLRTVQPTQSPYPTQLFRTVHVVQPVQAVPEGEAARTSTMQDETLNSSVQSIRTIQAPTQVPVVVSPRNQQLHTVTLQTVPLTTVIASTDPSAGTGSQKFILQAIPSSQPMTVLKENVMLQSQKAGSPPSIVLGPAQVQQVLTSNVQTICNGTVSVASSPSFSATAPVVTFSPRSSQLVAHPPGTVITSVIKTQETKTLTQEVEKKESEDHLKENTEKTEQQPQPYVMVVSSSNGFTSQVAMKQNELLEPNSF
# Procedure, shortened: as §1
# EHF = target: T5, EHF (Homo sapiens, UniProt Q9NZC4 1-300)
# T5 sequence: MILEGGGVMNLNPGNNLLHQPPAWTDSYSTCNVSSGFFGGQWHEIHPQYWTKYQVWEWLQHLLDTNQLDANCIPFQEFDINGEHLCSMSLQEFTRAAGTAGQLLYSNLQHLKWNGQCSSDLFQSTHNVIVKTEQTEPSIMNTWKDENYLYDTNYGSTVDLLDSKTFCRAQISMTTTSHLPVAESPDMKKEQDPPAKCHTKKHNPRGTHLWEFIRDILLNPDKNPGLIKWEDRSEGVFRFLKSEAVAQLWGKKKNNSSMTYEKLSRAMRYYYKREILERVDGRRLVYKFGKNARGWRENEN
# Procedure, shortened: as §1
# SPI1 = SPI1 (Homo sapiens, UniProt P17947 1-270)
# Procedure, shortened: as §1
# SPIB = SPIB (Homo sapiens, UniProt Q01892 1-262)
# Sequence of SPIB (Q01892 whole entry): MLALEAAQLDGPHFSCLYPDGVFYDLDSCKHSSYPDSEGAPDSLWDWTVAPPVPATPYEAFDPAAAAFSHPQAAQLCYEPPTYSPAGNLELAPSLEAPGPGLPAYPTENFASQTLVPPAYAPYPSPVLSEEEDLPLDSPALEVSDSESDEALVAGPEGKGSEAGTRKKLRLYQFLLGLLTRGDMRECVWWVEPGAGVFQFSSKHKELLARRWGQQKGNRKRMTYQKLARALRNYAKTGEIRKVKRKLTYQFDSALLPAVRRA
# Procedure, shortened: as §1
# ELK3 = target: T6, ELK3 (Homo sapiens, UniProt P41970 1-407)
# T6 sequence: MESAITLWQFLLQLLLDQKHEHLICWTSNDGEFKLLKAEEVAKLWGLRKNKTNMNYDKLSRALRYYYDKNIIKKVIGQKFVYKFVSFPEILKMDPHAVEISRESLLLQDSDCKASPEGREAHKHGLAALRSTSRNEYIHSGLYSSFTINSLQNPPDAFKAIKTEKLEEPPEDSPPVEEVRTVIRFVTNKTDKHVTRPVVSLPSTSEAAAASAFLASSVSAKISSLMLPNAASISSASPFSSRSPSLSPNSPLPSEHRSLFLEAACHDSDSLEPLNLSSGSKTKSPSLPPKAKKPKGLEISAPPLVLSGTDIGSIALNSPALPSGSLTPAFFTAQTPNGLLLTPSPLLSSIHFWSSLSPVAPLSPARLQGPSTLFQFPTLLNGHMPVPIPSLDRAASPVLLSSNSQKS
# Procedure, shortened: as §1
sequence,measurement,setting,value
TATCTC,binding signal,FLI1,"1.19 fold enrichment (6-mer frequency, TF over GST control)"
same,binding signal,ELK1,"1.32 fold enrichment (6-mer frequency, TF over GST control)"
same,binding signal,GABPA,"1.39 fold enrichment (6-mer frequency, TF over GST control)"
same,binding signal,ERG,"1.18 fold enrichment (6-mer frequency, TF over GST control)"
same,binding signal,ELF1,"1.29 fold enrichment (6-mer frequency, TF over GST control)"
same,binding signal,EHF,"1.35 fold enrichment (6-mer frequency, TF over GST control)"
same,binding signal,SPI1,"1.15 fold enrichment (6-mer frequency, TF over GST control)"
same,binding signal,SPIB,"1.38 fold enrichment (6-mer frequency, TF over GST control)"
same,binding signal,ELK3,"1.25 fold enrichment (6-mer frequency, TF over GST control)"
CCTCCA,binding signal,FLI1,"1.37 fold enrichment (6-mer frequency, TF over GST control)"
same,binding signal,ELK1,"1.5 fold enrichment (6-mer frequency, TF over GST control)"
same,binding signal,GABPA,"1.23 fold enrichment (6-mer frequency, TF over GST control)"
same,binding signal,ERG,"1.38 fold enrichment (6-mer frequency, TF over GST control)"
same,binding signal,ELF1,"1.37 fold enrichment (6-mer frequency, TF over GST control)"
same,binding signal,EHF,"1.33 fold enrichment (6-mer frequency, TF over GST control)"
same,binding signal,SPI1,"1.28 fold enrichment (6-mer frequency, TF over GST control)"
same,binding signal,SPIB,"1.3 fold enrichment (6-mer frequency, TF over GST control)"
same,binding signal,ELK3,"1.37 fold enrichment (6-mer frequency, TF over GST control)"
TAGCTA,binding signal,FLI1,"1.22 fold enrichment (6-mer frequency, TF over GST control)"
same,binding signal,ELK1,"1.24 fold enrichment (6-mer frequency, TF over GST control)"
same,binding signal,GABPA,"1.21 fold enrichment (6-mer frequency, TF over GST control)"
same,binding signal,ERG,"1.22 fold enrichment (6-mer frequency, TF over GST control)"
same,binding signal,ELF1,"1.25 fold enrichment (6-mer frequency, TF over GST control)"
same,binding signal,EHF,"1.22 fold enrichment (6-mer frequency, TF over GST control)"
same,binding signal,SPI1,"1.2 fold enrichment (6-mer frequency, TF over GST control)"
same,binding signal,SPIB,"1.22 fold enrichment (6-mer frequency, TF over GST control)"
same,binding signal,ELK3,"1.29 fold enrichment (6-mer frequency, TF over GST control)"
CTCCGA,binding signal,FLI1,"1.35 fold enrichment (6-mer frequency, TF over GST control)"
same,binding signal,ELK1,"1.42 fold enrichment (6-mer frequency, TF over GST control)"
same,binding signal,GABPA,"1.45 fold enrichment (6-mer frequency, TF over GST control)"
same,binding signal,ERG,"1.34 fold enrichment (6-mer frequency, TF over GST control)"
same,binding signal,ELF1,"1.37 fold enrichment (6-mer frequency, TF over GST control)"
same,binding signal,EHF,"1.39 fold enrichment (6-mer frequency, TF over GST control)"
same,binding signal,SPI1,"1.44 fold enrichment (6-mer frequency, TF over GST control)"
same,binding signal,SPIB,"1.52 fold enrichment (6-mer frequency, TF over GST control)"
same,binding signal,ELK3,"1.33 fold enrichment (6-mer frequency, TF over GST control)"
CCGCTC,binding signal,FLI1,"1.53 fold enrichment (6-mer frequency, TF over GST control)"
same,binding signal,ELK1,"1.52 fold enrichment (6-mer frequency, TF over GST control)"
same,binding signal,GABPA,"1.39 fold enrichment (6-mer frequency, TF over GST control)"
same,binding signal,ERG,"1.47 fold enrichment (6-mer frequency, TF over GST control)"
same,binding signal,ELF1,"1.58 fold enrichment (6-mer frequency, TF over GST control)"
same,binding signal,EHF,"1.54 fold enrichment (6-mer frequency, TF over GST control)"
same,binding signal,SPI1,"1.48 fold enrichment (6-mer frequency, TF over GST control)"
same,binding signal,SPIB,"1.59 fold enrichment (6-mer frequency, TF over GST control)"
same,binding signal,ELK3,"1.49 fold enrichment (6-mer frequency, TF over GST control)"
AACCAA,binding signal,FLI1,"1.24 fold enrichment (6-mer frequency, TF over GST control)"
same,binding signal,ELK1,"1.22 fold enrichment (6-mer frequency, TF over GST control)"
same,binding signal,GABPA,"1.25 fold enrichment (6-mer frequency, TF over GST control)"
same,binding signal,ERG,"1.16 fold enrichment (6-mer frequency, TF over GST control)"
same,binding signal,ELF1,"1.22 fold enrichment (6-mer frequency, TF over GST control)"
same,binding signal,EHF,"1.22 fold enrichment (6-mer frequency, TF over GST control)"
same,binding signal,SPI1,"1.19 fold enrichment (6-mer frequency, TF over GST control)"
same,binding signal,SPIB,"1.15 fold enrichment (6-mer frequency, TF over GST control)"
same,binding signal,ELK3,"1.19 fold enrichment (6-mer frequency, TF over GST control)"
AGCACT,binding signal,FLI1,"1.38 fold enrichment (6-mer frequency, TF over GST control)"
same,binding signal,ELK1,"1.52 fold enrichment (6-mer frequency, TF over GST control)"
same,binding signal,GABPA,"1.41 fold enrichment (6-mer frequency, TF over GST control)"
same,binding signal,ERG,"1.48 fold enrichment (6-mer frequency, TF over GST control)"
same,binding signal,ELF1,"1.4 fold enrichment (6-mer frequency, TF over GST control)"
same,binding signal,EHF,"1.36 fold enrichment (6-mer frequency, TF over GST control)"
same,binding signal,SPI1,"1.4 fold enrichment (6-mer frequency, TF over GST control)"
same,binding signal,SPIB,"1.44 fold enrichment (6-mer frequency, TF over GST control)"
same,binding signal,ELK3,"1.62 fold enrichment (6-mer frequency, TF over GST control)"
